Drawing on PubChem BioAssay (NCI), this text covers growth for 39 compounds.

Several values for one entry are separate records, joined by “and”; a condition that tells them apart may be missing. Equal entries are not always repeated. This is part of a sample that, as a whole, favours compounds with a hit. Of some 83,000 tested, about 20% had one in any assay.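 Step 1: grow cells in 96-well plates. Step 2: add test compound at a single concentration. Step 3: incubate 48 h. Step 4: record percent growth.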 Values without a mark were called inactive. Activity calls are given as the source filed them.

The first assay concerns HL-60(TB) leukemia. Description: NCI-60 one-dose screen, 48 h (100 = growth as untreated, 0 = no growth, -100 = all killed). Conditions: 10 µM. The protocol:
Growth inhibition of the HL-60(TB) human tumor cell line is measured as a screen for anti-cancer activity. Cells are grown in 96 well plates and exposed to the test compound for 48 hours. Compounds are tested at a single concentration, which is 10^-5 M for most compounds. The reported endpoint is percent growth (GI% or GIPRCNT), where numbers from 0 - 100% represent growth inhibition, and numbers from -100% - 0 represent cell death. For example, a value of 40 represents 60% growth inhibition. A value of 0 means no net growth occurred over the course of the experiment. A value of -40 indicates 40% of cells at the beginning of the experiment died by the end of the experiment. A value of -100 means all cells are dead at the end of the experiment.
NCI-60 Human Tumor Cell Lines Screen was performed using the standard one-dose NCI protocol, which is described in more detail at https://dtp.cancer.gov/discovery_development/nci-60/default.htm.
Compounds with GIPRCNT values below 10 were considered active. Activity score was based on GIPRCNT using the following formula: […]
Score is 0 for GIPRCNT values of 100 or above, 50 for GIPRCNT values of 0, and 100 for GIPRCNT values of -100.
Consider `COc1ccc(C(=O)/C=C/c2ccc(OCc3ccc(Cl)cc3)cc2)cc1OC`, for which the growth is 81.2%.

Staying with this assay, now noted: 10 µM unless noted.
Consider `NCCCNc1nc2ccccc2c2c(=O)c3cccc(F)c3sc12`, for which the growth was 13.9%.
`CNc1ccc(Cl)cc1S(=O)(=O)c1ccccc1[N+](=O)[O-]`: the growth is 65.3% and 79.9%.
Turning to `CCCCCCCOc1cccc(/C=C2\N=C3SCCCN3C2=O)c1`, the growth is 65%.
Turning to `NC(=O)CN1C(=O)c2ccccc2C1=O`, the growth was 96.6%.
`C[C@H]1[C@H]2[C@H]3CC[C@@H]4[C@@]5(C)C/C(=C/c6cccnc6)C(=O)C(C)(C)[C@@H]5CC[C@@]4(C)[C@]3(C)CC[C@]23CO[C@]1(C)[C@@H](C(=O)/C=C\c1cccnc1)C3`: the growth was 14.5%.
In the case of `COc1cc(NS(C)(=O)=O)ccc1Nc1c2ccccc2nc2c(C)cccc12`, the growth was -29.5% (active) and -20.2% (active).
Still for that read-out and setting: then `Nc1c(Br)cc(Br)cc1-c1n[nH]c(=O)[nH]c1=O`, with 94.4%; and `Nc1c(C(=O)Nc2cccc(Cl)c2)sc2nc3c(cc12)C(=O)CCC3`, with 33.1%.
On to `Cc1nc(NC(=O)NC2CCCCC2)sc1C(=O)NN`, for which the growth was 172%.
Still for that read-out and setting: then `CCN(CC)C(=O)O/N=C(/C)c1ccccc1`, with 95.5%; and `COc1ccc(-c2cnnn2-c2nonc2-n2cccc2)cc1`, with -37.9% (active).
As for `O=C1c2cccc3cccc(c23)C(=O)N1CC#Cc1ccc2c3c(cccc13)C(=O)N(CCO)C2=O`, the growth is 112%.
With `Nc1nc(=S)c2ncn(C3OC(CO)C(O)C3O)c2[nH]1` (stereo not given), the growth was 96.4% and 21.3%.
For the compound `O=C(Nc1ccc(Cl)c(Cl)c1)Nc1ccc(Cl)c([N+](=O)[O-])c1`, the growth is -39.9% (active).
The same measure, in the same setting: then `ClCC(Cl)C1CCC(Cl)C(Cl)C1` (stereo not given), with 89.6%; and `O=C1/C(=C/c2ccc(O)cc2O)N=C2SCCCN12`, with 100%.
The same measure, in the same setting: the figure for `O=C(OCc1ccc2c(Cl)cc(Cl)c(O)c2n1)n1cncn1` is 17.7%; for `c1ccc(C(NC2CC3CCC2C3)c2ccccc2)cc1` (stereo not given) it is 100%; for `CCOc1ccccc1/C=N\N=C\c1ccccc1O` it is 30.6%.
Same read-out and setting: then `Cc1nc2nc(C(F)(F)F)[nH]c2nc1C`, with 98.8%; and `O=C(Nc1cccc(-n2cc(-c3ccncc3)c(-c3ccc(Cl)c(O)c3)n2)c1)Nc1ccc(Cl)c(Cl)c1`, with -6.98% (active); and `NC(=S)NN=C1CCC(C2CCCCC2)CC1` (stereo not given), with 91.2% and 70.9%.
On to `COc1cc2ccccc2cc1C(=O)NC(=S)Nc1ccc(-c2nc3ccccc3[nH]2)cc1`, for which the growth was 106%.
In the case of `CC(C)(C)c1ccc(OP(=S)(N/N=C/c2ccccc2O)Oc2ccc(C(C)(C)C)cc2)cc1`, the growth is 77.8%.
Turning to `ClC(Cl)c1nc(-c2cccnc2)n2nc(-c3ccccc3)cc2n1`, the growth is 14.2%.
In the case of `c1ccc2cc(C[n+]3ccn(Cc4ccc5ccccc5n4)c3)ccc2c1`, the growth is -42.3% (active) and -25.4% (active).
Turning to `CCOc1ccc2cc(-c3nn(CC4CCNCC4)c4ncnc(N)c34)ccc2c1`, the growth was 98.1% and 19.7%.
On to `CC#Cc1nc2ccccc2c(=O)[nH]1`, for which the growth is 11.4%.
With `COC(=O)/C=C1/SC(=Nc2cccc(OC)c2)N(CCc2c[nH]c3ccc(O)cc23)C1=O`, the growth is 59.8%.
`N=c1c2ccccc2nc2n1CCCCC2`: the growth was 130%.
Take `CCc1ccc(Oc2cn[nH]c2-c2ccc(OCCc3ccc(F)cc3)cc2O)cc1`: the growth is 111%.
Turning to `Cn1c(=O)c2nc(/C=C/c3ccccc3)c(=O)[nH]c2n(C)c1=S`, the growth was 98.2%.
Turning to `CC(=O)c1cccc(NS(=O)(=O)c2cccc(C(=O)Nc3ccc(Br)cc3)c2)c1`, the growth was 48.7% [25 µM].
Take `COc1cc(-c2cc(-c3ccc(N(C)C)cc3)nc(N3CCC(O)CC3)c2C#N)cc(OC)c1OC`: the growth was -23.6% (active).
On the same count and under the same terms, then `CSc1nc(N)c(CNC(C)c2ccccc2)c(=O)n1C` (stereo not given), with 81.1%; and `C=C(C)[C@@H]1CC[C@]2(C(=O)NCC#CCN3CCN(C)CC3)CC[C@]3(C)[C@H](CC[C@@H]4[C@@](C)(CCC#N)[C@H](C(=C)C)CC[C@]43C)[C@@H]12`, with 10.9%.
Same read-out and setting: then `COc1ccc(-c2nn(-c3cccc(NC(=O)c4ccc(Cl)c(Cl)c4)c3)cc2-c2ccncc2)cc1Cl`, with 89.1%; and `CC(C)(C)c1ccc(S(=O)(=O)Oc2ccc3c4c(c(=O)oc3c2)CCCCC4)cc1`, with 52%.

Staying with this assay, now noted: 100 µM.
`COc1ccc(C(=O)/C=C/c2ccc(OCc3ccc(Cl)cc3)cc2)cc1OC`: the growth was 18.7%.
